CYP2C19 inhib – blockers of cytochrome P450 2C19 activity – biochemical, luminescence, ADME assay, primary screen; CYP2C19 Supersomes, luciferin-H EGE luminescence, 30 min; inhibition, % at 5 µM; 21% of 96,000 active; P33261; AID 778, 2007;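 active = CYP2C19 inhibition above a set limit at 5 µM in the primary screen, cut at about 50% in these data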;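 note: plate controls were negative control wells for no effect and 2.5 mM tranylcypromine positive control for full effect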
CYP2C9 inh – blockers of cytochrome P450 2C9 activity – biochemical, luminescence, ADME assay, primary screen. CYP2C9 Supersomes, luciferin-H conversion. inhibition, % at 5 µM. 20% of 96,000 active. AID 777, 2007;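 active = blocking of liver enzyme CYP2C9 beyond about 50% at 5 µM, limit read from the data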
Target sequence (P11712 whole entry, looked up): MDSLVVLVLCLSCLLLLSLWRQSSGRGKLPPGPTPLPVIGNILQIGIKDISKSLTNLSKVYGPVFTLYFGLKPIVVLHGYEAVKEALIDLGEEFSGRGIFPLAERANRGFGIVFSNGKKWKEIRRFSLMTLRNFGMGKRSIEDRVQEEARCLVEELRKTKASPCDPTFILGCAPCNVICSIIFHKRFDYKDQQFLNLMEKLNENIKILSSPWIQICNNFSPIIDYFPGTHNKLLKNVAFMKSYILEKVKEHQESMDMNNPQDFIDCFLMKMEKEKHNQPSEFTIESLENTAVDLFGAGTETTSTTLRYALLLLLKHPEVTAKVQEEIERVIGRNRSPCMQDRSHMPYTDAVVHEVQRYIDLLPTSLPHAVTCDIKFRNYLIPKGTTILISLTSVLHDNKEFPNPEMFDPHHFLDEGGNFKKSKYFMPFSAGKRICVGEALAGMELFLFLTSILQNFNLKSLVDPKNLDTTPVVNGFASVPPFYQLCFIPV
CYP2C9 activ – human CYP2C9 activators, primary screen, biochemical, luminescence | 1.4% of 96,000 active | recombinant CYP2C9, luciferin-H conversion; hits give high values; factor 1 = untreated enzyme, 0 = blocked | activation factor at 5 µM | Cytochrome P450 2C9 (Homo sapiens), P11712;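 active = activation factor of 2 or more for CYP2C9 at a 5 µM dose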;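 note: 0 = sulfaphenazole-blocked wells and 1 = vehicle-only wells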
CYP2C19 activ – human CYP2C19 activators, primary screen, biochemical, luminescence. activation factor at 5 µM. recombinant CYP2C19, luciferin-H EGE luminescence; hits give high values; 0 = fully inhibited enzyme, 1 = untreated enzyme. AID 1025, 2008. 96,000 tested, under 10 active. Cytochrome P450 2C19 (Homo sapiens), P33261;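 active = activation factor of at least 2 at 5 µM in the primary screen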;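 note: 0 = wells with 2.5 mM tranylcypromine and 1 = vehicle-only wells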
Cav32 inh – Cav3.2 calcium influx blockers – cell-based, Fluo-4 calcium fluorescence, FDSS, MLSMR library, primary screen. Voltage-dependent T-type calcium channel subunit alpha-1H (Homo sapiens), O95180. Cav3.2-expressing cells; hits give low values. B-score at 10 µM. 4% of 100,000 active;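 active = single-dose well whose peak fluorescence ratio is a statistical outlier from its plate by either plate-standardised score or position-corrected B-score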
An asterisk follows results filed as active; x = no result given. Shown are actives, neighbours in structure and some others; about 27% of the full set was active somewhere.

SMILES	CYP2C19 inhib	CYP2C9 inh	CYP2C9 activ	CYP2C19 activ	Cav32 inh
CC(C)NC(=O)/C(=N\O)c1ccccc1	-9	-2	1	1.1	0.69
O=C(CSc1ccccc1)Nc1cccnc1	42	7	0.9	0.6	0.085
O=C(Nc1cccnc1)c1ccc2c(c1)C(=O)N(Cc1cccnc1)C2=O	-13	27	0.7	1.1	0.029
COc1ccc(CNc2oc(COc3ccccc3Cl)nc2C#N)cc1	31	47	0.5	0.7	-0.57
CSc1nc(N)nc(SCC(=O)C23CC4CC(CC(C4)C2)C3)c1C#N	x	x	x	x	-2.3
CC(=O)Nc1ccc(S(=O)(=O)Nc2nc3ccccc3nc2N2CCCCCC2)cc1	23	70*	0.3	0.8	-3.3
CCN(CC)c1ccc(-c2nnc(SCC(=O)Nc3ccccc3C#N)n2-c2ccccc2)cc1	52*	74*	0.3	0.5	-2.4
COc1cc(OC)c(-c2nn3c(-c4ccco4)nnc3s2)cc1OC	44	73*	0.3	0.6	2.3
COc1ccc(Br)cc1C(=O)Nc1nnn(C)n1	24	-75	1.8	0.8	0.9
CCC1=NN(C(=O)C(=O)Nc2ccccc2OC)C(O)(C(F)(F)F)C1 (configuration not stated)	15	62*	0.4	0.8	-0.43
OC(CNCc1ccco1)Cn1c2ccc(Br)cc2c2cc(Br)ccc21 (configuration not stated)	-1	5	0.9	1	-0.32
O=C(CCc1ccc(S(=O)(=O)NC2CCCCC2)cc1)N(Cc1ccccc1)Cc1ccccc1	70*	88*	0.1	0.3	-5.8*
CCSc1nc(-c2ccc(OC)cc2)ccc1C#N	63*	90*	0.1	0.4	-0.9
COc1ccc(S(=O)(=O)N2CCC(C(=O)N3CCc4ccccc4C3)CC2)cc1Cl	92*	28	0.7	0.1	-4.6*
CCOCCCNC(=O)CS(=O)(=O)Cc1nc(-c2cccc(OC)c2)oc1C	-1	10	0.9	1	0.44
Cc1ccc(S(=O)(=O)Cc2nc3ccccc3c(=O)[nH]2)cc1	85*	24	0.8	0.2	2.2
N#Cc1ccc(Sc2nc3ccccc3[nH]2)cc1C#N	76*	31	0.7	0.2	0.45
CC(C)C1Oc2ccccc2N(CC(=O)NCCCN2C(C)CCCC2C)C1=O (configuration not stated)	-3	-2	1	1	-1
COc1ccc(C(c2nnnn2Cc2ccccc2)N2CCN(c3ccccc3)CC2)cc1 (configuration not stated)	91*	86*	0.1	0.1	-4.5*
COc1cc2[nH]c(=O)n(CCCCCC(=O)N3CCN(c4ccccc4)CC3)c(=O)c2cc1OC	79*	70*	0.3	0.2	1
O=C(c1ccc(Cl)cc1)N1CCC(=O)N(C(CO)Cc2ccccc2)CC1 (configuration not stated)	x	x	x	x	0.14
CCOC(=O)CSc1nnc(CNC(=O)c2cccs2)n1-c1cc(C)ccc1C	-1	20	0.8	1	-0.032
COc1ccc(Nc2nc(N)nc(CN3CCc4ccccc4C3)n2)cc1	38	56*	0.4	0.6	-0.13
CC1Cc2cc(/C(O)=C3/C(=O)C(=O)N(CC4CCCO4)C3c3ccco3)ccc2O1 (configuration not stated)	-19	-10	1.1	1.2	x
CCc1ccc2c(c1)/C(=C/C(=O)c1cccs1)C(=O)N2	8	20	0.8	0.9	1.4
SMILES	CYP2C19 inhib	CYP2C9 inh	CYP2C9 activ	CYP2C19 activ	Cav32 inh
CCOc1ccc2nc(NC(NC(C)=O)(C(=O)OC)C(F)(F)F)sc2c1 (configuration not stated)	58*	6	0.9	0.4	-2.8
CCCNc1cc(C)c(C#N)c2nc3ccccc3n12	x	x	x	x	2.4
Cc1cc(C(=O)COC(=O)C2=NNC(=O)CC2)c(C)n1-c1ccc(OC(F)F)cc1	30	27	0.7	0.7	0.46
CCOC(=O)C1=C(O)C(Nc2nc3ccccc3s2)(C(F)(F)F)N=C1C (configuration not stated)	98*	42	0.6	0	x
O=C(c1ccccn1)N1CCN(c2ccc(C(F)(F)F)cn2)CC1	x	x	x	x	0.011
CCN(CC)C(=O)CSc1nnc(CCNC(=O)OC(C)(C)C)o1	28	-4	1	0.7	-0.051
O=C(O)CNC(=O)CCN1C(=O)c2ccccc2C1=O	-4	-23	1.2	1	1.2
CCOc1ccc(S(=O)(=O)Nc2cccc(OC)c2)cc1	69*	56*	0.4	0.3	-3.4
COC(=O)C1=C(CSc2nc3c(cc2C#N)CN(C)CC3)OC(N)=C(C#N)C1c1ccccc1F (configuration not stated)	x	x	x	x	-0.55
CCc1cc(C(=O)NNC(=S)Nc2ccccc2C)cs1	x	x	x	x	-0.64
O=C(Cc1ccccc1)Nc1ccc(C(=O)O)cc1	x	x	x	x	0.47
CCOc1ccccc1Nc1nnc(SCC(=O)N2CCCC2)s1	4	-130	2.3*	1	-0.4
COc1ccc(-c2oc(/N=C/N3CCOCC3)c(C#N)c2-c2ccc(OC)cc2)cc1	64*	90*	0.1	0.4	-3.9
Cc1cc(C(=O)N2CCc3ccccc32)n(-c2ccccc2)n1	75*	68*	0.3	0.2	-0.0014
O=C(N/N=C/c1ccc(Sc2nc3ccccc3s2)c([N+](=O)[O-])c1)c1ccccn1	-2	2	1	1	-0.02
CC(C)=CC(=O)Nc1nnc(-c2cccnc2)s1	87*	10	0.9	0.1	0.085
CC(=O)Nc1ccc(/C(C)=N/NS(=O)(=O)c2ccc(C)cc2)cc1	24	71*	0.3	0.8	x
Cc1cc([N+](=O)[O-])nn1CC(=O)NNC(=S)Nc1ccc(Cl)cc1	8	25	0.7	0.9	0.22
Cn1c(=O)cc(OCC(=O)NCCCN2CCN(c3ccccc3F)CC2)c2ccccc21	-2	-8	1.1	1	1.3
COc1ccccc1-n1c(C)cc(SC)c(C(C)=O)c1=S	48	36	0.6	0.5	0.35
Cc1noc(C)c1S(=O)(=O)N1CCCC(C(=O)NCCc2ccc(Cl)cc2)C1 (configuration not stated)	69*	44	0.6	0.3	-1.3
O=C(Cc1cnn(-c2ccccc2)c1)c1ccc(O)c(O)c1O	65*	79*	0.2	0.3	-2.3
COc1cccc(-c2csc3nc[nH]c(=O)c23)c1	59*	8	0.9	0.4	0.92
O=C(c1cncc(Br)c1)N1CCCc2ccccc21	62*	40	0.6	0.4	-0.29
CC1(C)Cc2c(ccc3ccccc23)C(NNC(=O)c2cccnc2)=N1	-3	-1	1	1	0.73

Screening data (PubChem BioAssay)
